Laboratory results taken from PubChem BioAssay (NCI).
This is part of a sample that, as a whole, favours compounds with a hit. Of some 79,000 tested, about 15% had one in any assay. Rule as the data show it: active = growth inhibition above about 70%; inactive = the rest.

How the values were obtained:
[1] = NCI Yeast Anticancer Drug Screen. Data for the rad50 strain (AID 155);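 also: 0% = growth of vehicle-only cultures of the same strain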; details: S. cerevisiae rad50 strain growth inhibition; at 50.0 µM; stronger effect = higher value
Procedure, shortened: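 Readout: growth inhibition relative to vehicle-treated cultures. Compound exposure was carried out in a genetically defined yeast strain deficient in DNA damage repair.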

[2] = NCI Yeast Anticancer Drug Screen. Data for the mec2-1 strain (AID 157); details: S. cerevisiae mec2-1 strain, at 50.0 µM, stronger effect = higher value
Procedure, shortened: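 Readout is yeast growth inhibition, normalised to vehicle-treated controls, in the mec2-1 strain exposed to compound.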

[3] = NCI Yeast Anticancer Drug Screen. Data for the sgs1 mgt1 strain (AID 161);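 also: 0% = growth of cultures given vehicle only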; details: S. cerevisiae sgs1 mgt1 strain, at 50.0 µM, stronger effect = higher value
Procedure, shortened: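 Growth of a repair-deficient yeast mutant was monitored after compound treatment and expressed as inhibition relative to vehicle-treated cultures.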

[4] = NCI Yeast Anticancer Drug Screen. Data for the cln2 rad14 strain (AID 165);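 also: 0% = growth equal to vehicle treated cultures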; details: S. cerevisiae cln2 rad14 strain, at 50.0 µM, stronger effect = higher value
Procedure, shortened: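 Relative to vehicle controls, growth inhibition of compound-treated cln2 rad14 yeast was recorded.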

[5] = NCI Yeast Anticancer Drug Screen. Data for the bub3 strain (AID 167); details: S. cerevisiae bub3 mutant strain, at 50.0 µM, stronger effect = higher value
Procedure, shortened: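 Readout: yeast growth inhibition, expressed relative to vehicle-only wells. The test organism is a mutant strain from a panel with lesions in DNA repair or checkpoint genes.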

[6] = NCI Yeast Anticancer Drug Screen. Data for the mlh1 rad18 strain (AID 175); details: S. cerevisiae mlh1 rad18 strain growth inhibition; at 50.0 µM; stronger effect = higher value
Procedure, shortened: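 Test agents were incubated with a yeast strain of defined genotype (DNA damage repair defect). Inhibition of growth was derived by comparison with vehicle-exposed cultures.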

Measured: growth inhibition

CC(C)(C)C(C(N)=O)C(C)(C)C
inactive: [1] 4.4% | [2] 2.6% | [3] -6.1% | [4] 14.4% | [5] 10.8% | [6] -19.6%

NC(Cc1ccccc1)=NCC(=O)O
inactive: [1] -40.5% | [2] -7.9% | [3] -29.4% | [4] -79.9% | [5] -19.7% | [6] -25.2%

CCOC(OCC)C(C)(C)OC=O
inactive: [1] -9.2% | [2] -20.8% | [3] -7.7% | [4] 24.2% | [5] 10.6% | [6] 6.6%

CCOC(=O)c1nc2ccc(C(F)(F)F)cc2nc1Nc1ccc(OC)c(OC)c1
inactive: [1] -16.7% | [2] -11.9% | [3] -15.7% | [4] -6.15% | [5] -17.4% | [6] -8.75%

COc1ccc(/C(O)=C/c2nc3cccc([N+](=O)[O-])c3[nH]c2=O)cc1
inactive: [1] 20.2% | [2] -14.8% | [3] 2.3% | [4] -14.1% | [5] -35.4% | [6] 17.7%

CO[C@@]12C[C@@H](C)[C@]34O[C@H]3C[C@]3(C)O[C@]43CC1=C(C)C(=O)O2
inactive: [1] 10.2% | [2] 1.2% | [3] 23.6% | [4] 7.5% | [5] 28.4% | [6] -64%

CCOC(=O)C1=C(C)NC(C)=C(C(=O)OCC)C1C
inactive: [1] -29.1% | [2] -35.9% | [3] 4.5% | [4] -10.5% | [5] -22.1% | [6] -6.8%

O=C(/C=C/c1ccc(OCCCCCCCCCCOc2ccc(/C=C/C(=O)c3ccc(Cl)cc3)cc2)cc1)c1ccc(Cl)cc1
inactive: [1] 5.3% | [2] -1.45% | [3] -15.3% | [4] 16.1% | [5] 22.5% | [6] 15.6%

c1cncc([O][Ge]([O]c2cccnc2)([O]c2cccnc2)[O]c2cccnc2)c1
inactive: [1] 8.6% | [2] 15.8% | [3] 31% | [4] 24.1% | [5] 3% | [6] 35.8%

O=C(Nc1cc(C(F)(F)F)ccc1Cl)c1ccc(Cl)cc1Cl
inactive: [1] 8.2% | [2] 11.2% | [3] 1.7% | [4] -0.75% | [5] 9.9% | [6] 13.7%

COc1ccccc1OCc1nnc(SCC(=O)O)n1-c1ccccc1
inactive: [1] 3.75% | [2] 3.4% | [3] 2.45% | [4] 11.6% | [5] 8.4% | [6] 27.9%

C[N+](C)(CCS(=O)(=O)[O-])C1CCCCC1
inactive: [1] -6.65% | [2] -8.7% | [3] -8.9% | [4] -23.1% | [5] 6.75% | [6] -12.8%

Cc1cc(C)c(N)c(C(=O)O)c1
inactive: [1] -46.5% | [2] -34.6% | [3] -39.8% | [4] -16.1% | [5] -47% | [6] -15.9%

CC(NC(=O)C(C)(C)C)c1ccc2c(c1)OCCO2 (configuration not stated)
inactive: [1] -4.45% | [2] -11.3% | [3] 6.6% | [4] -3.7% | [5] 4.3% | [6] 2.85%

Cc1cc(C)n(-c2nc(C)c(CCO)c(=O)[nH]2)n1
inactive: [1] -6.45% | [2] -14.6% | [3] -6.4% | [4] 15.7% | [5] -41.4% | [6] -9.1%

CC(C)=CCc1ccc2c(c1)CCCN2C
inactive: [1] -44.4% | [2] -22.1% | [3] -17.4% | [4] -47% | [5] 20.9% | [6] 1.15%

Cc1ccc([N+](=O)[O-])cc1NC(=O)C(=O)Cc1nc2ccc(C(=O)c3ccccc3)cc2[nH]c1=O
inactive: [1] -4.7% | [2] -20.7% | [3] -9.05% | [4] 11.6% | [5] 10.3% | [6] -5.7%

Cc1cccc(NC(=O)C(C)C)c1
inactive: [1] 24.3% | [2] 19.4% | [3] 11.8% | [4] -2.35% | [5] -43.9% | [6] -33%

O=C(c1ccccc1)C(C(c1ccc(Cl)cc1)N1CCOCC1)N1CCOCC1 (configuration not stated)
inactive: [1] 5.15% | [2] 2.75% | [3] 16.8% | [4] 19.9% | [5] 10.7% | [6] 7.65%

CN1CCCC2C3=CC=C4CC(O)CCC4(C)C3CCC21C (configuration not stated)
inactive: [1] 60.4% | [2] 21.5% | [3] 34.9% | [4] 14.5% | [5] 23.9% | [6] 35.5%

O=C(c1ccc(Cl)c(Cl)c1)N1CCCCC1
inactive: [1] -1.25% | [2] -7% | [3] 13.8% | [4] -48.5% | [5] -12.5% | [6] -6.25%

CC(C)C(NC(=O)C(=O)c1c[nH]c2ccc(Cl)cc12)C(=O)O (configuration not stated)
inactive: [1] -28.9% | [2] -9.55% | [3] -5.7% | [4] -10% | [5] -10.2% | [6] -1.95%

CC(C)(C(=Nc1ccc([N+](=O)[O-])cc1)N1CCOCC1)c1ccccc1
inactive: [1] 9% | [2] 6.7% | [3] 5.05% | [4] 34.6% | [5] 32.1% | [6] 22.6%

CCCn1c(=S)[nH]c2c(=O)n(C)c(=O)n(C)c21
inactive: [1] -3.55% | [2] -8.9% | [3] -0.45% | [4] -17.8% | [5] -4.85% | [6] 5.65%

O=C(CCC(=O)Nc1cccc(Cl)c1)CC(=O)c1ccc(F)cc1
inactive: [1] -11.2% | [2] -1.8% | [3] 6.3% | [4] -23.9% | [5] -0.85% | [6] -4.85%

CN(C)CC1CCCC/C1=N\OC(=O)c1ccccc1 (configuration not stated)
inactive: [1] -6.9% | [2] -13.8% | [3] 4.15% | [4] 6.25% | [5] 5.8% | [6] 8.1%

C=C1CCC2C(C)(CO)C(O)CCC2(C)C1CCC1=CCOC1=O (configuration not stated)
inactive: [1] -22.4% | [2] -17.6% | [3] -3.2% | [4] 3.35% | [5] -4.4% | [6] -8.05%

c1ccc(CNCCCNCCCCNCCCNCc2ccccc2)cc1
inactive: [1] 7.75% | [2] -5.5% | [3] 9.4% | [4] -10.3% | [5] 17.8% | [6] 7.45%

Cc1cn(C2CC(O)C(CO)O2)c(=O)nc1NC1CCCCCCCCCCC1 (configuration not stated)
inactive: [1] 1.25% | [2] 5.7% | [3] 10.1% | [4] 12.9% | [5] -5.5% | [6] -6.4%

CN(CCCn1ccnc1[N+](=O)[O-])CCCn1ccnc1[N+](=O)[O-]
inactive: [1] -28.1% | [2] -12.6% | [3] -0.35% | [4] 3.85% | [5] -5.05% | [6] 11.6%

Cc1ccc(S(=O)(=O)N(CCO)CCCO)cc1
inactive: [1] -16.7% | [2] -43.3% | [3] -9.95% | [4] 5.1% | [5] -35.3% | [6] 1.7%

CCCCC/C(=N\Nc1ccc([N+](=O)[O-])cc1[N+](=O)[O-])c1ccc(-c2ccccc2)cc1
inactive: [1] 13.9% | [2] 6.05% | [3] -6.9% | [4] 19.1% | [5] -5.95% | [6] 0.6%

C=CC1C(C(=O)Nc2ccccc2)CN1C (configuration not stated)
inactive: [1] 7.1% | [2] 14.4% | [3] -4.15% | [4] 18.3% | [5] 10.9% | [6] -3.4%

Cc1nc[nH]c1[N+](=O)[O-]
inactive: [1] -6.6% | [2] -11% | [3] -10% | [4] 2.2% | [5] -0.85% | [6] -12.7%

CCCCC(CC)(CO)CO
inactive: [1] 11.2% | [2] 3.95% | [3] 5.35% | [4] 1.05% | [5] -4.55% | [6] 16.6%

N#C/C(=C\c1ccco1)C(=O)c1ccco1
inactive: [1] 19.4% | [2] 15.1% | [3] 28.2% | [4] 13.8% | [5] 38.7% | [6] 34.6%

CC(C)(C)/C=N/Nc1ccc([N+](=O)[O-])cc1[N+](=O)[O-]
inactive: [1] 26.4% | [2] 15.1% | [3] -0.05% | [4] -40.2% | [5] 11.7% | [6] -13.3%
